The values below come from PubChem BioAssay (Tox21).

The structures appear in SMILES notation. A number with no mark means an inactive call. Results filed as inconclusive are left out. Calls of active or inactive are those of the source. Unless noted, calls come from the whole dose curve.

Experiment [1] is described as follows: Nuclear factor erythroid 2-related factor 2/antioxidant responsive element (Nrf2/ARE) small molecule agonists: qHTS cell viability counter screen in human keratinocytes (AID 1919968; active = well fitted curve in the direction sought with a large enough effect in the repeat runs; an effect the other way counts as inactive or inconclusive; note: nearly all actives have a fitted effect of over 55% in size; note: potency is the fitted concentration of half-maximal effect). The method, boiled down:
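After a 5 h attachment period, ARE-reporter keratinocytes were dosed with compounds in DMSO and then cultured 23 h at 37 C. Cell viability came from CellTiter-Fluor signal read after a further 1 h.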

The nature of experiment [2]: Nuclear factor erythroid 2-related factor 2/antioxidant responsive element (Nrf2/ARE) small molecule agonists: luciferase reporter gene qHTS assay in human keratinocytes (AID 1919969). Note: nearly all actives have a fitted effect of over 35% in size. Note: potency is the fitted concentration of half-maximal effect.
For experiment [3], the target named is Gonadotropin-releasing hormone receptor (Homo sapiens) (UniProt P30968). As to the kind of experiment: Human gonadotropin-releasing hormone receptor (GnRHR) small molecule agonists, calcium flux assay in GnRHR-HEK293 cells (AID 1920063). Note: nearly all actives have a fitted effect of over 35% in size. Note: potency is the fitted concentration of half-maximal effect. In a few lines: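 We seeded human GnRHR-expressing HEK293 cells for 18 hours, loaded them with calcium dye for an hour at 37 C, added test compounds, and recorded fluorescence intensity kinetically for three minutes.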

Experiment [4] deals with KiSS-1 receptor (Homo sapiens) (UniProt Q969F8). As to the kind of experiment: Human kisspeptin (KISS1R) small molecule agonists, calcium flux assay in KISS1R-HEK293 cells (AID 1920064; active = well fitted curve in the direction sought with a large enough effect in the repeat runs; an effect the other way counts as inactive or inconclusive; note: potency is the fitted concentration of half-maximal effect). In a few lines:
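Kinetic calcium assay, 1 s sampling over 3 min at Ex/Em 480/540, in HEK293 cells engineered with human KISS1R; compounds delivered in DMSO after 1 h dye loading.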

Experiment [5] is described as follows: G protein-coupled receptor (GPCR) small molecule agonists, calcium flux assay: HEK293 wild type cell line counter screen (AID 1920065). Note: potency is the fitted concentration of half-maximal effect. The method, boiled down: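 Calcium-sensitive dye, loaded 1 h at 37 C into cells cultured 18 h, reports compound-evoked calcium release as fluorescence (Ex/Em 480/540), measured over 3 min. Agonist mode; 15-point titrations, triplicate.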

Experiment [6] in a line: p53 small molecule agonists, cell-based qHTS assay with human liver microsomes (AID 1963577).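 Note: p53 response element beta-lactamase reporter cells with liver microsomes plus NADPH.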 In a few lines:
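Steps: plate p53RE-bla cells, incubate 5 h at 37 C; add compound in DMSO; add microsomes (0.5 mg/mL final) and NADPH (0.5 mg/mL final); incubate 16 h at 37 C; add LiveBLAzer, 2 h RT; read fluorescence.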

Experiment [7] can be described thus: p53 small molecule agonists, cell-based qHTS assay with rat liver microsomes (AID 1963578). In a few lines:
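Metabolic activation is supplied by rat liver microsomes with NADPH (each 0.5 mg/mL final). p53RE-bla cells incubate with compound 16 h at 37 C; reporter activity is measured by LiveBLAzer fluorescence.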

A short description of experiment [8]: p53 small molecule agonists, cell-based qHTS assay with human liver microsomes: qHTS cell viability counter screen (AID 1963579). Note: nearly all actives have a fitted effect of over 45% in size. Note: potency is the fitted concentration of half-maximal effect. The method, boiled down:
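After the 460/530 nm beta-lactamase read, CellTiter-Glo was added to the same wells and luminescence measured after 30 min at room temperature, giving viability of p53RE-bla cells treated 16 h with compounds plus microsomes and NADPH.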

Experiment [9] can be described thus: p53 small molecule agonists, cell-based qHTS assay with rat liver microsomes: qHTS cell viability counter screen (AID 1963580). Note: nearly all actives have a fitted effect of over 45% in size. Note: potency is the fitted concentration of half-maximal effect. In a few lines:
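HCT-116 p53RE-bla, 4,000 cells/well, 5 h pre-incubation; cpd + rat liver microsomes 0.5 mg/mL + NADPH 0.5 mg/mL (final); 16 h, 37 C; CellTiter-Glo, 30 min RT; luminescence.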

Experiment [10] is described as follows: p53 small molecule agonists, cell-based qHTS assay: qHTS cell viability counter screen (AID 1963581). Note: nearly all actives have a fitted effect of over 45% in size. Note: potency is the fitted concentration of half-maximal effect. In a few lines:
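Following 5 h attachment, HCT-116 p53RE-bla cells took up compound for 16 h at 37 C; the reporter was read with B/G FRET substrate (2 h RT), and viability then via CellTiter-Glo ATP luminescence.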

Experiment [11] has as its target 5-hydroxytryptamine receptor 2A (Homo sapiens) (UniProt P28223). Briefly: 5-hydroxytryptamine receptor 2A (HTR2A) small molecule agonists, cell-based qHTS assay (AID 1963587). Note: nearly all actives have a fitted effect of over 30% in size. Note: potency is the fitted concentration of half-maximal effect. The method, boiled down: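 Kinetic calcium-flux fluorescence (2 min, 1 sec intervals) after compound addition in agonist mode. HTR2A-CHO cells were cultured 18 h, then dye-loaded 1 h at 37 C.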

In experiment [12] the target is Muscarinic acetylcholine receptor M1 (Homo sapiens) (UniProt P11229). Briefly: Cholinergic receptor muscarinic 1 (CHRM1) small molecule antagonists, cell-based qHTS assay (AID 1963588). Note: nearly all actives have a fitted effect of over 40% in size. Note: potency is the fitted concentration of half-maximal effect. In a few lines:
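CHRM1-CHO calcium-flux assay, antagonist mode. Cells were seeded 18 h, dye-loaded 1 h at 37 C and given compound for 5 min at RT, then acetylcholine was added at 50nM. FDSS fluorescence was read 3 min; 15 concentrations, three runs.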

For experiment [13] the target is unchanged. As to the kind of experiment: Cholinergic receptor muscarinic 1 (CHRM1) small molecule agonists, cell-based qHTS assay (AID 1963589). Note: nearly all actives have a fitted effect of over 35% in size. In a few lines:
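Measures agonist-induced intracellular calcium rise. Stable human CHRM1 CHO line, 1 h dye load at 37 C, compounds from DMSO, kinetic fluorescence read.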

Experiment [14] can be described thus: cAMP Responsive Elements (CRE) small molecule agonists, cell-based qHTS assay (AID 1963590). In a few lines:
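A CRE-responsive beta-lactamase reporter in HEK 293T cells was used. Treatment ran 3 h at 37 C; detection used LiveBLAzer B/G FRET substrate for 2 h at room temperature.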

The nature of experiment [15]: cAMP Responsive Elements (CRE) small molecule antagonists, cell-based qHTS assay (AID 1963591; active = well fitted inhibition curve with a large enough effect in the signal ratio in the repeat runs, not every such curve was filed as active; the % refers to the signal ratio). In a few lines: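 HEK293T cells carrying a CRE-driven beta-lactamase reporter receive compound and NKH477 (0.25 uM final) for 3 h. Fluorescence from LiveBLAzer B/G FRET substrate is read after 2 h at room temperature.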
For experiment [16], the target named is Beta-2 adrenergic receptor (Homo sapiens) (UniProt P07550). Briefly: Adrenergic beta2 receptor (ADRB2) small molecule antagonists, cell-based qHTS assay (AID 1963592). For activity change, negative = inhibition: series mostly up to about 92 µM. Note: nearly all actives have a fitted effect of over 50% in size. Note: potency is the fitted concentration of half-maximal effect. In a few lines:
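Cells (CHO, stable ADRB2 overexpression) incubated 18-20hr at 37C; compounds added from DMSO; agonist mix (1nM isoproterenol, 100uM IBMX, 25uM Ro-20-1724) added; 0.5hr RT; d2-cAMP and anti-cAMP-cryptate added; 1hr RT; 665/615 nm read.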

Experiment [17] addresses D(2) dopamine receptor (Homo sapiens) (UniProt P14416). As to the kind of experiment: Dopamine D2 receptor (DRD2) small molecule agonists, cell-based qHTS assay (AID 1963594). Note: nearly all actives have a fitted effect of over 35% in size. Note: potency is the fitted concentration of half-maximal effect. In a few lines:
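cAMP accumulation in DRD2-HEK293 cells measured by HTRF after 1 h detection; compounds added 10 min before NKH477 (200nM […]) forskolin-analogue stimulation, 30 min at room temperature, with Ro20-1724 present at 0.1 mM final.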

Experiment [18] shares this target. Briefly: Dopamine D2 receptor (DRD2) small molecule antagonists, cell-based qHTS assay (AID 1963595; active = well fitted inhibition curve with a large enough effect in the signal ratio in the repeat runs, with a control signal flat; the % refers to the signal ratio; note: potency is the fitted concentration of half-maximal effect). In a few lines: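 Readout: HTRF cAMP, cAMP-d2 competing with cellular cAMP for anti-cAMP cryptate, read after 1 h. Cells: DRD2-HEK293. Conditions: 0.1 mM Ro20-1724, 12 nM quinpirole, 200 nM NKH477, 30 min RT.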
Experiment [19] addresses 5-hydroxytryptamine receptor 2A (Homo sapiens) (UniProt P28223). As to the kind of experiment: 5-hydroxytryptamine receptor 2A (HTR2A) small molecule antagonists, cell-based qHTS assay (AID 1963586). Note: nearly all actives have a fitted effect of over 45% in size. In a few lines:
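Antagonist-mode intracellular calcium assay: DOI (4 nM) added after 5 min compound pre-incubation at room temperature to dye-loaded HTR2A-CHO cells. Fluorescence followed for 3 min, sampled every second.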

Experiment [20] in a line: p53 small molecule agonists, cell-based qHTS assay (AID 1963582; active = well fitted activation curve with a large enough effect in the signal ratio in the repeat runs, not every such curve was filed as active; the % refers to the signal ratio). The method, boiled down:
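In this cell-based concentration-response screen, a p53 response element drives beta-lactamase; cells received DMSO-borne compounds after 5 h culture and were incubated a further 16 h before FRET substrate development.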
% is set by controls: 0 for no effect and ±100 for the full control effect.

Chain of KiSS-1 receptor (Homo sapiens) (Q969F8 whole entry, looked up): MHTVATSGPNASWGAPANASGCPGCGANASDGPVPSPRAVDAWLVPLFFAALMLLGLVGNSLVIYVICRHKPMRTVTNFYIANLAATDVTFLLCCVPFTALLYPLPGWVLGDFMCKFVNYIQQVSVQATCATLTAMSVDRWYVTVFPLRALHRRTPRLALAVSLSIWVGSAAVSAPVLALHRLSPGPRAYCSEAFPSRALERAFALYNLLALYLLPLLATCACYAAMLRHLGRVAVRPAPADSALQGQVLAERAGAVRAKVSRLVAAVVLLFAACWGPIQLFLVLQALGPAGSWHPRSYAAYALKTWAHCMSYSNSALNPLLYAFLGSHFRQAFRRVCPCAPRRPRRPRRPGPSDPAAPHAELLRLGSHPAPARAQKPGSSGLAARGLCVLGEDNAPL
Chain of Beta-2 adrenergic receptor (Homo sapiens) (P07550 whole entry, looked up): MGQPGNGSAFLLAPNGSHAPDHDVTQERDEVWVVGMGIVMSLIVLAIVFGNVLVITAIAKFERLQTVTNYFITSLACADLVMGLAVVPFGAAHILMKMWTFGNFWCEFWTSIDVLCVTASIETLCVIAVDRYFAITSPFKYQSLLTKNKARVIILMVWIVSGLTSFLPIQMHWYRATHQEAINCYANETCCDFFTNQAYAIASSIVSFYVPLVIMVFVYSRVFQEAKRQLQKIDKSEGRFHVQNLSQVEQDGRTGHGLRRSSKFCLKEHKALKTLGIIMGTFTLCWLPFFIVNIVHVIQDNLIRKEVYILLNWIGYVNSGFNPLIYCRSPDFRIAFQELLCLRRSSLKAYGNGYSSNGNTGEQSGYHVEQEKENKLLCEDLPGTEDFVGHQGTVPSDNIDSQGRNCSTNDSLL
Chain of 5-hydroxytryptamine receptor 2A (Homo sapiens) (P28223 whole entry, looked up): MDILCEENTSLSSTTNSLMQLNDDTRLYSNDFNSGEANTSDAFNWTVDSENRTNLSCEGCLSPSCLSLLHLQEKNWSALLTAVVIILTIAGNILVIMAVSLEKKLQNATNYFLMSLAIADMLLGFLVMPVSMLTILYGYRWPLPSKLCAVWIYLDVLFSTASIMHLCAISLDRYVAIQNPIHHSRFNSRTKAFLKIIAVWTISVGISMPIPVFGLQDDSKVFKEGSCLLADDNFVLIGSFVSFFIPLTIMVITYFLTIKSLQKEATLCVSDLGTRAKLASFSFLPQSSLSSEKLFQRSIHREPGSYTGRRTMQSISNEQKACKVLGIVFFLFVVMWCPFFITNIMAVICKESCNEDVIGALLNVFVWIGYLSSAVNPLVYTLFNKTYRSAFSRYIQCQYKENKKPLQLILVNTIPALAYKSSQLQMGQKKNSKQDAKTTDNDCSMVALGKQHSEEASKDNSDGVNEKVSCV
Chain of D(2) dopamine receptor (Homo sapiens) (P14416 whole entry, looked up): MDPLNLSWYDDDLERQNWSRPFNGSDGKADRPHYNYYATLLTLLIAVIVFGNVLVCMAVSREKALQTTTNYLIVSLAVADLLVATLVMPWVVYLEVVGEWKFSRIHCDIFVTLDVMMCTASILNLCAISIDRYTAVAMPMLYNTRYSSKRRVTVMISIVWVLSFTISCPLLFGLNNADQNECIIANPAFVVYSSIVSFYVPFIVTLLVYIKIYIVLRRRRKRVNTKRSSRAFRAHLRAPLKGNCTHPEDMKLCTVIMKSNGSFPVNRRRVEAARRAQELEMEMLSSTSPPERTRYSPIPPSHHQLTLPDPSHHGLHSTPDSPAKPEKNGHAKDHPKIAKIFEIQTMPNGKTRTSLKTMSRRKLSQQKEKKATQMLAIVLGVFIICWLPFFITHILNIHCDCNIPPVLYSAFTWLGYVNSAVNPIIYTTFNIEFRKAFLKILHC
Chain of Gonadotropin-releasing hormone receptor (Homo sapiens) (P30968 whole entry, looked up): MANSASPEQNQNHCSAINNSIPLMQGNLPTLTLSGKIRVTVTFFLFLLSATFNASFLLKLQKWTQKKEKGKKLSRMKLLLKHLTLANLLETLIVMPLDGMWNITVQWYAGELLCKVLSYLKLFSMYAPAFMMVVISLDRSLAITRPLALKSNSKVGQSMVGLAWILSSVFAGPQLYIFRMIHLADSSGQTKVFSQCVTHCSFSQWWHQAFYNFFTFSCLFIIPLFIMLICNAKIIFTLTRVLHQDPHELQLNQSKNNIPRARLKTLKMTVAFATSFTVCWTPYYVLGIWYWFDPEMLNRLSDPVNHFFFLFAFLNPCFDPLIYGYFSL
Chain of Muscarinic acetylcholine receptor M1 (Homo sapiens) (P11229 whole entry, looked up): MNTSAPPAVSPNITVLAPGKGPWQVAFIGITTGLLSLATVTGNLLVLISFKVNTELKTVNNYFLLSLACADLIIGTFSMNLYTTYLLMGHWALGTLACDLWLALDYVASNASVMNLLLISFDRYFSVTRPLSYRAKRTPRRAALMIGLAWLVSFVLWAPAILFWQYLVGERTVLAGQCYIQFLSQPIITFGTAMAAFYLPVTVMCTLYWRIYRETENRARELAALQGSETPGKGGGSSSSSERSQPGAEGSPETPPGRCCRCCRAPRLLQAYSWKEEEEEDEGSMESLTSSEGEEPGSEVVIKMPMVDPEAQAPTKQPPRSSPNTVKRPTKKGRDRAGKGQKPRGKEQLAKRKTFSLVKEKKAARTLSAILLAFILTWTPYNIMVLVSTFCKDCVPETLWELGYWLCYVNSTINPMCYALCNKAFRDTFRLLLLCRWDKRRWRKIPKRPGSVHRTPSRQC

`CCN(CC)CCOC(=O)C(C)(c1ccccc1)c1ccccc1`: the Potency entry in experiment [1], in experiment [2], in [3], in [4], in experiment [5] and in experiment [6] was “inactive” each time. Besides, the Potency entry in [7], in [8], in [9], in experiment [10], in experiment [11] and in [13] was “inactive” in each case. Also, the Potency entry in experiment [14], in experiment [15], in [16], in experiment [17] and in experiment [18] was “inactive” throughout. For the same compound, in [12], the Potency was 0.013 µM (active).

Turning to `Cc1ccc2nc3sc(=O)sc3nc2c1`, the Potency was 3.66 µM (active) in experiment [1] and 1.64 µM (active) in [2]. For the same compound, in [3], the activity change is -0.0057% [at 11.8 µM, hits give high values]. Moreover, the activation in experiment [4] was -1.66% [at 15.8 µM]; in experiment [5] it was -0.174% [at 11.8 µM]; in experiment [6], 12.4% [at 13.5 µM]; in [7], 0.351% [at 13.6 µM]; in experiment [11], -3.01% [at 15.9 µM]; in [13], -0.991% [at 15.8 µM]. The activation in experiment [17] was 1.16% [at 19 µM]. For the same compound, the activity change, negative = cytotoxicity in [8] is 4.93% [at 13.5 µM]; in [9], -3.16% [at 13.5 µM]; in experiment [10], -2.54% [at 13.5 µM]. Besides, the activity, negative = inhibition in experiment [19] is 8.83% [at 12.7 µM]. The results for the activity change, negative = inhibition in experiment [15], in experiment [16] and in [18] were 1.33% [at 18.9 µM], -4.14% [at 19 µM] and 0.198% [at 18.9 µM], respectively.

Consider `CCN(CC)C(=O)N[C@@H]1C=C2c3cccc4[nH]cc(c34)C[C@@H]2N(C)C1`, for which the Potency result in experiment [1], in experiment [2], in experiment [3], in experiment [4], in [5] and in [6] was “inactive” each time. For the same compound, the Potency entry in experiment [7], in experiment [8], in experiment [9], in experiment [10] and in experiment [14] was “inactive” in each case.

Turning to `CC(Cc1ccc(OCC(=O)O)cc1)NCC(O)c1csc(C(F)(F)F)n1` (configuration not stated), the Potency entry in experiment [1], in [2], in experiment [3], in experiment [4], in [5] and in experiment [6] was “inactive” throughout. In addition, the Potency result in [7], in experiment [8], in experiment [9], in experiment [20], in [19] and in experiment [11] was “inactive” each time. Besides, the Potency result in [12], in [13], in [14], in [15] and in experiment [18] was “inactive” throughout.

As to `O=C1CN2CCOC2(c2ccccc2Cl)c2cc(Cl)ccc2N1` (configuration not stated), the Potency entry in [1], in experiment [2], in experiment [3], in experiment [4], in experiment [5] and in [6] was “inactive” throughout. Further, the Potency result in [7], in experiment [8], in experiment [9], in experiment [20], in experiment [19] and in experiment [11] was “inactive” in each case. Moreover, the Potency result in experiment [13], in [14], in experiment [15], in experiment [16] and in [17] was “inactive” in each case.

With `CC(=O)[O][Sn]([c]1ccccc1)([c]1ccccc1)[c]1ccccc1`, the Potency in experiment [1] was 0.0486 µM (active); in experiment [2] it was 0.0193 µM (active); in experiment [3], 17.4 µM (active); in experiment [4], 49 µM (active); in experiment [5] it was 38.9 µM (active); in experiment [8] it was 6.46 µM (active). For the same compound, the Potency was 1.62 µM (active) in experiment [9]; 10.2 µM (active) in experiment [10]; 24.5 µM (active) in experiment [11]; 61.1 µM (active) in experiment [16]; 52.4 µM (active) in experiment [17]; 3.06 µM (active) in [18]. The Potency entry in experiment [6] and in experiment [7] was “inactive” in each case.

In the case of `CC(C)OC(=O)C(O)(c1ccc(Cl)cc1)c1ccc(Cl)cc1`, the Potency in experiment [1] is 30.6 µM (active); in [8], 40.8 µM (active); in [12] it was 13.3 µM (active). For the same compound, the Potency result in experiment [2], in experiment [3], in experiment [4], in experiment [5], in [6] and in [7] was “inactive” throughout. The Potency entry in [19], in [11], in experiment [13] and in experiment [17] was “inactive” throughout.
